Data on 24 molecules can be found in PubChem BioAssay (Tox21).

Experiment [1] is described as follows: qHTS assay to identify small molecule antagonists of the estrogen related receptor (ERR) signaling pathway from Tox21 library - cell viability counter screen (AID 1224834). Note: nearly all actives have a fitted effect of over 30% in size. Note: potency is the fitted concentration of half-maximal effect. The essentials:
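ERR reporter cells, 2,000 per well, rested 6 h, then exposed to compound in DMSO for 17.5 hours at 37 C. Viability read as fluorescence after 30 min with CellTiter-Fluor.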
A general note: In qHTS, concentration-response curves come from the screen itself.

Experiment [2] has as its target Luciferin 4-monooxygenase (Photinus pyralis) (UniProt P08659). Nature of the experiment: qHTS assay to identify small molecule inhibitors of firefly luciferase (AID 1224835). For activity change, negative = inhibition: series mostly up to about 120 µM. Note: nearly all actives have a fitted effect of over 25% in size. Note: potency is the fitted concentration of half-maximal effect. The essentials:
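Inhibition of purified Photinus luciferase is measured by luminescence. Substrate levels (D-luciferin, ATP) sit at their KM values. Each compound is tested in a concentration series.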

A short description of experiment [3]: qHTS assay to identify small molecule agonists of the constitutive androstane receptor (CAR) signaling pathway - cell viability counter screen (AID 1224836). For viability change, negative = cytotoxic: series mostly up to about 92 µM. Note: nearly all actives have a fitted effect of over 45% in size. Note: potency is the fitted concentration of half-maximal effect. The essentials:
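Multiplexed viability check: HepG2-CYP2B6-hCAR cells, 15-point compound dosing, 0.75 uM PK11195 final, 23 h at 37 C, CellTiter-Fluor fluorescence.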

Experiment [4] can be described thus: qHTS assay to identify small molecule antagonists of the constitutive androstane receptor (CAR) signaling pathway - cell viability counter screen (AID 1224837). For activity change, negative = cytotoxicity: series mostly up to about 92 µM. Note: nearly all actives have a fitted effect of over 45% in size. Note: potency is the fitted concentration of half-maximal effect. The essentials:
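HepG2 cells stably carrying hCAR and CYP2B6-2.2kb reporter, stimulated with 50 nM CITCO and compounds at 15 concentrations for 23 h at 37 C. Viability measured by CellTiter-Fluor fluorescence.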

The target of experiment [5] is Nuclear receptor subfamily 1 group I member 3 (Homo sapiens) (UniProt Q14994). Nature of the experiment: qHTS assay to identify small molecule antagonists of the constitutive androstane receptor (CAR) signaling pathway (AID 1224838). Note: nearly all actives have a fitted effect of over 40% in size. Note: potency is the fitted concentration of half-maximal effect. The essentials:
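HepG2 cells stably carrying hCAR and a CYP2B6-2.2kb luciferase reporter, seeded 4 hrs before compound (15 concentrations). Stimulated with 50 nM CITCO for 24 hr at 37 C. ONE-Glo luminescence read after 30 min at room temperature.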

The target is the same in experiment [6]. In words: qHTS assay to identify small molecule agonists of the constitutive androstane receptor (CAR) signaling pathway (AID 1224839). Note: series mostly up to about 92 µM; nearly all actives have a fitted effect of over 15% in size. A digest of the protocol: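 Using human hepatoma HepG2 cells engineered with hCAR and a CYP2B6-2.2kb reporter, 15-concentration compound series were incubated 24 h alongside PK11195 at 0.75 uM final, with luminescence quantified afterwards.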

Experiment [7] in a line: qHTS assay to identify small molecule antagonists of the estrogen related receptor signaling pathway with the pleiotropic PPARgamma coactivator (PGC) from Tox21 10K library - cell viability counter screen (AID 1224840; active = well fitted cell-killing curve with a large enough effect in the repeat runs, not every such curve was filed as active; note: nearly all actives have a fitted effect of over 40% in size; note: potency is the fitted concentration of half-maximal effect). A digest of the protocol:
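PGC/ERR cells (2,000/well) plated 6 h, then compound-treated for 17.5 h at 37 C. Viability measured by CellTiter-Fluor fluorescence after 30 min at 37 C, multiplexed with the pathway assay.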

A short description of experiment [8]: qHTS assay to identify small molecule agonists of the estrogen related receptor signaling pathway with the pleiotropic PPARgamma coactivator (PGC) from Tox21 10K library (AID 1224842). Note: nearly all actives have a fitted effect of over 15% in size. A digest of the protocol: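 Luminescence from One-Glo (30 min, room temperature) measured after PGC/ERR cells had 18 h at 37 C with pinned compound (23 nL in DMSO). Cells had been seeded at 2,000 per well and pre-incubated 6 h.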

Experiment [9] concerns the target Thyrotropin receptor (Homo sapiens) (UniProt P16473). Nature of the experiment: qHTS assay to identify small molecule agonists of the thyroid stimulating hormone receptor (TSHR) signaling pathway (AID 1224843; calls by dose curve; note: nearly all actives have a fitted effect of over 45% in size). A digest of the protocol:
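Screening of the Tox21 10K collection used HEK293 cells engineered with TSHR at 800 cells per well. After a 30-min room-temperature compound exposure, HTRF cAMP reagents were added and fluorescence recorded 1 h later.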

Experiment [10] can be described thus: qHTS assay to identify small molecule antagonists of the estrogen related receptor signaling pathway with the pleiotropic PPARgamma coactivator (PGC) from Tox21 10K library (AID 1224841; call rule not given here; note: series mostly up to about 92 µM; actives are mostly falling curves and most rising ones were filed inactive; nearly all actives have a fitted effect of over 50% in size). The essentials:
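PGC/ERR cell line, 2,000 cells/well, pre-incubated 6 hours at 37 C, then exposed to compounds for 18 hours at 37 C; luciferase read with One-Glo luminescence after 30 min at room temperature.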

Each structure is given as a SMILES string. “And” between values parts separate entries of the source, which are not always exact repeats. Identical values can stand only once. Inconclusive results are not listed. Unmarked numbers belong to inactive results. The source made the active and inactive calls. Unless noted, calls come from the whole dose curve; as a rule, active = well fitted curve in the direction sought with a large enough effect in the repeat runs; inconclusive = weak or mixed curves; inactive = no such curve, though single readings can be large; an effect the other way counts as inactive or inconclusive.
% is set by controls: 0 for no effect and ±100 for the full control effect.

Chain of Thyrotropin receptor (Homo sapiens) (P16473 whole entry, looked up): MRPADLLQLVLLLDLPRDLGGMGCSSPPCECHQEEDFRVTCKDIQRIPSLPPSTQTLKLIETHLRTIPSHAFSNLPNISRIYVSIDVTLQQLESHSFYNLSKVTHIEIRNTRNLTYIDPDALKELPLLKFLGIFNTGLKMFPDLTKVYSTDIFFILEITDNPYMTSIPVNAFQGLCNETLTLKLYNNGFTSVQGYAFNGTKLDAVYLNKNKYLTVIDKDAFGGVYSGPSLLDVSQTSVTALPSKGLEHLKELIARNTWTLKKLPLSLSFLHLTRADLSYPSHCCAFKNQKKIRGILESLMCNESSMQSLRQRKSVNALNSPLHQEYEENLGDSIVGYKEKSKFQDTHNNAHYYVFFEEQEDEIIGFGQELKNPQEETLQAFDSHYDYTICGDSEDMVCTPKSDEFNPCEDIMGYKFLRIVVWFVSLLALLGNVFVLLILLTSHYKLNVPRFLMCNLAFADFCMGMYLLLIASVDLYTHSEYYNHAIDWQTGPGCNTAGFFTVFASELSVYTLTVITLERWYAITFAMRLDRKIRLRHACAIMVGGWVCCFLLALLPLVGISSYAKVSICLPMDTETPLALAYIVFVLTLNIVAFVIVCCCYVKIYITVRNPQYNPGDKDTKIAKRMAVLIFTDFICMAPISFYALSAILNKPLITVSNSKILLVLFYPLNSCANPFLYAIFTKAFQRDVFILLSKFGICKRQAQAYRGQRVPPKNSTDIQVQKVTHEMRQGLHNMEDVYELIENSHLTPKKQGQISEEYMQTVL
Chain of Nuclear receptor subfamily 1 group I member 3 (Homo sapiens) (Q14994 whole entry, looked up): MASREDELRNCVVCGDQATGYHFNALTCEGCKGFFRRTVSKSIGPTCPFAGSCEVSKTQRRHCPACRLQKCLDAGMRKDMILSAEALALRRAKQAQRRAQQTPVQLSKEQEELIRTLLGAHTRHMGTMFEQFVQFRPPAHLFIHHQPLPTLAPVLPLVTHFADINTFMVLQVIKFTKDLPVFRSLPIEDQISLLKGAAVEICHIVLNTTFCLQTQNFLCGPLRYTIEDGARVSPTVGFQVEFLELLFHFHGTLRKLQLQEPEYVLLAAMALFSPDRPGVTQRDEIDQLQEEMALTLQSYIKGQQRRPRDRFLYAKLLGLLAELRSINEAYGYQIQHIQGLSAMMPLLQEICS
Chain of Luciferin 4-monooxygenase (Photinus pyralis) (P08659 whole entry, looked up): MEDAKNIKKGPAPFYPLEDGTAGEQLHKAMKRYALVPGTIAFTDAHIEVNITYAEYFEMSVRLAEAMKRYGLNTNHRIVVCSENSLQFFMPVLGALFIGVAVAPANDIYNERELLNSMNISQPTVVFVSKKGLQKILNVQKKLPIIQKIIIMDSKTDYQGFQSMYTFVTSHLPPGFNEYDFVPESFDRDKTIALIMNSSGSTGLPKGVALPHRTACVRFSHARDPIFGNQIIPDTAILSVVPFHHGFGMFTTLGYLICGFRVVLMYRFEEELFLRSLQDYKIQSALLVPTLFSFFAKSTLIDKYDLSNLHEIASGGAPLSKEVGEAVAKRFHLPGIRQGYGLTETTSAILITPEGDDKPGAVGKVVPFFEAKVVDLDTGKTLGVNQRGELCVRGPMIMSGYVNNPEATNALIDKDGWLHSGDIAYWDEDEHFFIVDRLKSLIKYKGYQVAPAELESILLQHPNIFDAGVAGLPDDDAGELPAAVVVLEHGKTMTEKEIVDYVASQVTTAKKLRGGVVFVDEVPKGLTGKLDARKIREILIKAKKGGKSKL

Turning to `CCCC1CCC(=O)CC1`, the Potency entry in experiment [1], in experiment [2], in experiment [3], in experiment [4], in [5] and in experiment [6] was “inactive” each time.

In the case of `CC1(C)CCC[C@]2(C)[C@H]3CCO[C@]3(C)CC[C@@H]12`, the Potency entry in experiment [1], in [2], in experiment [3], in experiment [4], in experiment [5] and in [6] was “inactive” in each case. The Potency result in [7], in experiment [8] and in experiment [9] was “inactive” in each case.

With `c1cnccn1`, the Potency entry in [1], in [2], in [3], in [4], in [5] and in experiment [6] was “inactive” each time. Further, the Potency entry in experiment [9] was “inactive”.

Consider `CCCCCCC1CCCC(=O)O1` (stereo unspecified), for which the Potency result in experiment [1], in experiment [2], in experiment [3], in experiment [4], in [5] and in experiment [6] was “inactive” in each case. The Potency entry in experiment [7], in [8] and in [9] was “inactive” throughout.

For `CC1(C)CC(O)CC(C)(C)N1`, the Potency result in experiment [1], in [2], in [3], in experiment [4], in [5] and in [7] was “inactive” in each case. Also, the Potency entry in experiment [9] is “inactive”.

Take `O=C(O)c1cccc(C(F)(F)F)c1`: the Potency entry in [1], in [2], in [3], in [4], in experiment [5] and in [6] was “inactive” in each case. Also, the Potency entry in experiment [7], in [10], in experiment [8] and in experiment [9] was “inactive” throughout.

On to `Cc1cccc2cccnc12`, for which the Potency result in [1], in experiment [2], in [3], in experiment [4], in experiment [5] and in experiment [6] was “inactive” in each case. Further, the Potency result in [7], in experiment [10], in experiment [8] and in [9] was “inactive” in each case.

Turning to `CCC(COC(=O)CCS)(COC(=O)CCS)COC(=O)CCS`, the Potency entry in experiment [1], in [2], in experiment [3], in experiment [4], in experiment [5] and in [7] was “inactive” each time. For the same molecule, the Potency entry in experiment [10], in experiment [8] and in [9] was “inactive” throughout.

Regarding `C=CCCC(=O)/C=C/C1C(C)=CCCC1(C)C` (stereo unspecified), the Potency result in experiment [1], in [2], in experiment [3], in experiment [4], in [5] and in experiment [7] was “inactive” in each case.

`CN(C)c1ccc(C(=C2C=CC(=[N+](C)C)C=C2)c2ccc(N(C)C)cc2)cc1`: the Potency in experiment [1] is 9.64 µM (active) and 12.2 µM (active) and 13.3 µM (active); in [2], 17.7 µM (active) and 35.6 µM (active) and 17.4 µM (active); in experiment [3], 7.66 µM (active) and 6.86 µM (active) and 5.96 µM (active); in [4], 8.59 µM (active) and 7.7 µM (active) and 5.31 µM (active); in [5], 27.2 µM (active) and 27.3 µM (active) and 13.3 µM (active); in experiment [7], 9.64 µM (active) and 4.33 µM (active) and 11.9 µM (active).

In the case of `OC1CCCc2ccccc21` (stereo unspecified), the Potency entry in [1], in [2], in [3], in experiment [4], in [5] and in experiment [6] was “inactive” each time. The Potency entry in experiment [7] and in experiment [9] was “inactive” in each case.

Consider `O=C1CCCCCCCCCCCCCCCO1`, for which the Potency result in experiment [1], in experiment [2], in experiment [3], in [4], in experiment [5] and in experiment [6] was “inactive” throughout. In addition, the Potency result in experiment [7], in experiment [10], in [8] and in experiment [9] was “inactive” throughout.

For the molecule `Cc1ccc(C(=O)O)cc1`, the Potency entry in experiment [1], in experiment [2], in experiment [3], in experiment [4], in experiment [5] and in [6] was “inactive” in each case. Moreover, the Potency entry in [7], in experiment [10], in experiment [8] and in [9] was “inactive” in each case.

For the molecule `CCCCOC(=O)CC`, the Potency result in [1], in [2], in experiment [3], in [4], in [5] and in [6] was “inactive” in each case. Further, the Potency result in [7] and in experiment [9] was “inactive” throughout.

With `C1CCC(SSC2CCCCC2)CC1`, the Potency result in experiment [1], in experiment [2], in experiment [3], in [4], in experiment [5] and in experiment [6] was “inactive” in each case. In addition, the Potency entry in experiment [8] and in experiment [9] was “inactive” each time.

Take `CCCCC(CC)CN1CN(CC(CC)CCCC)CC(C)(N)C1` (stereo unspecified): the Potency result in experiment [1], in experiment [2], in experiment [3], in experiment [4], in experiment [7] and in [8] was “inactive” each time.

Turning to `OC[C@H]1O[C@H](O[C@H]2O[C@H](CO)[C@@H](O)[C@H](O)[C@H]2O)[C@H](O)[C@@H](O)[C@@H]1O`, the Potency entry in experiment [1], in experiment [2], in experiment [3], in [4], in experiment [7] and in experiment [10] was “inactive” each time. The Potency entry in [8] and in [9] was “inactive” in each case.

As for `Nc1nc(N)nc(-c2cc(Cl)ccc2Cl)n1`, the Potency entry in [1], in [2], in [3], in [4], in experiment [6] and in experiment [7] was “inactive” throughout.

Regarding `Cc1c(C)c2c(c(C)c1O)CC[C@@](C)(CCC[C@H](C)CCC[C@H](C)CCCC(C)C)O2`, the Potency result in experiment [1], in experiment [2], in [3], in experiment [4] and in [7] was “inactive” in each case.

In the case of `Cc1nc(-c2ccc(Cl)cc2)oc1COC(C)(C)C(=O)O`, the Potency entry in experiment [1], in [2], in experiment [3], in experiment [4], in experiment [6] and in experiment [10] was “inactive” each time. Besides, the Potency entry in experiment [8] and in [9] was “inactive” throughout.

Turning to `CCCC[P+](C)(CCCC)CCCC`, the Potency result in experiment [1], in [2], in [3], in experiment [4], in experiment [6] and in experiment [7] was “inactive” in each case. Also, the Potency result in [9] was “inactive”.

`NC[C@H]1O[C@H](O[C@H]2[C@H](O[C@@H]3O[C@H](CO)[C@@H](O)[C@H]3O)C(O)[C@H](N)C[C@@H]2N)[C@H](N)[C@@H](O)[C@@H]1O` (stereo partly specified): the viability change, negative = cytotoxic is 2.75% [at 8.39 µM] in experiment [1], 0.325% [at 8.39 µM] in [3] and 0.247% [at 8.39 µM] in experiment [7]. In experiment [2], the activity change, negative = inhibition is 6.81% [at 10.5 µM]. In addition, the activity change, negative = cytotoxicity in [4] was 3.7% [at 8.39 µM]. Moreover, the activity, negative = inhibition in experiment [5] was -13% [at 8.39 µM]. In experiment [9], the activation was -0.16% [at 8.39 µM].

On to `CC(=O)Oc1cc2c(s1)CCN(C(C(=O)C1CC1)c1ccccc1F)C2` (stereo unspecified), for which the Potency entry in experiment [1], in [2], in experiment [3], in [4], in experiment [7] and in experiment [10] was “inactive” throughout. For the same molecule, the Potency result in experiment [8] and in [9] was “inactive” throughout.

In the case of `COC(=O)c1ccccc1C`, the Potency entry in experiment [1], in experiment [2], in experiment [3], in [4], in [7] and in experiment [10] was “inactive” throughout. Further, the Potency result in [8] and in [9] was “inactive” throughout.
